# Several values for one entry are separate records, joined by “and”; a condition that tells them apart may be missing. Equal values may be shown once. Among all 5,500 compounds or so, about 2,000 (36%) were called active. Another 18% or so got no clear call; they are omitted. Rule as the data show it: active = normalized growth mostly below about 0.91 (no sharp cut-off); inconclusive = no clear call, values can overlap the other calls; inactive = mostly above about 0.92. The list shows a part of the results.
# Assay: chemical genetic growth profiling, strain panel (AID 1159580);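 also: tested at 20 µM; growth read once vehicle control cultures reached saturation at 30 °C; 1 = growth at the plate median or of vehicle wells; lower values mean less growth of the strain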
# Conditions: S. cerevisiae deletion strains, growth OD
smiles,measurement,setting,value
CCOC(=O)c1c(C)cc(O)cc1O,normalized growth,"locus YAL021C, strain ccr4, stronger effect = lower value",0.924 (inactive)
same,normalized growth,"locus YAL026C, strain drs2, stronger effect = lower value",0.946 (inactive)
same,normalized growth,"locus YAL030W, strain snc1, stronger effect = lower value",0.928 (active)
same,normalized growth,"locus YBL061C, strain skt5, stronger effect = lower value",0.94 (inactive)
same,normalized growth,"locus YBR009C, strain hhf1, stronger effect = lower value",0.896 (active)
same,normalized growth,"locus YBR021W, strain FUR4, stronger effect = lower value",1.01 (inactive)
same,normalized growth,"locus YBR023C, strain chs3, stronger effect = lower value",0.922 (inactive)
same,normalized growth,"locus YBR171W, strain sec66, stronger effect = lower value",0.904 (inactive)
same,normalized growth,"locus YBR229C, strain ROT2, stronger effect = lower value",0.941 (inactive)
same,normalized growth,"locus YBR231C, strain swc5, stronger effect = lower value",0.897 (active)
same,normalized growth,"locus YBR279W, strain paf1, stronger effect = lower value",0.947 (inactive)
same,normalized growth,"locus YCL011C, strain gbp2, stronger effect = lower value",0.891 (active)
same,normalized growth,"locus YCL016C, strain dcc1, stronger effect = lower value",0.921 (inactive)
same,normalized growth,"locus YCL029C, strain bik1, stronger effect = lower value",0.92 (inactive)
same,normalized growth,"locus YCL069W, strain vba3, stronger effect = lower value",0.939 (inactive)
same,normalized growth,"locus YCR088W, strain abp1, stronger effect = lower value",0.934 (inactive)
same,normalized growth,"locus YDL005C, strain med2, stronger effect = lower value",0.921 (inactive)
same,normalized growth,"locus YDL035C, strain GPR1, stronger effect = lower value",0.973 (inactive)
same,normalized growth,"locus YDL040C, strain nat1, stronger effect = lower value",0.94 (inactive)
same,normalized growth,"locus YDL074C, strain BRE1, stronger effect = lower value",0.923 (inactive)
same,normalized growth,"locus YDL101C, strain DUN1, stronger effect = lower value",0.917 (inactive)
same,normalized growth,"locus YDL134C, strain PPH21, stronger effect = lower value",0.874 (active)
same,normalized growth,"locus YDL185W, strain tfp1, stronger effect = lower value",0.896 (active)
same,normalized growth,"locus YDL192W, strain arf1, stronger effect = lower value",0.896 (active)
same,normalized growth,"locus YDR001C, strain nth1, stronger effect = lower value",0.909 (active)
same,normalized growth,"locus YDR069C, strain doa4, stronger effect = lower value",0.916 (inactive)
same,normalized growth,"locus YDR101C, strain arx1, stronger effect = lower value",0.915 (active)
same,normalized growth,"locus YDR137W, strain rgp1, stronger effect = lower value",0.905 (inactive)
same,normalized growth,"locus YDR159W, strain sac3, stronger effect = lower value",0.887 (inactive)
same,normalized growth,"locus YDR162C, strain NBP2, stronger effect = lower value",0.87 (inactive)
same,normalized growth,"locus YDR195W, strain ref2",0.981 (inactive)
same,normalized growth,"locus YDR297W, strain sur2, stronger effect = lower value",0.93 (inactive)
same,normalized growth,"locus YDR318W, strain mcm21, stronger effect = lower value",0.893 (active)
same,normalized growth,"locus YDR334W, strain swr1, stronger effect = lower value",0.922 (inactive)
same,normalized growth,"locus YDR335W, strain msn5, stronger effect = lower value",0.935 (inactive)
same,normalized growth,"locus YDR388W, stronger effect = lower value",0.916 (active)
same,normalized growth,"locus YDR392W, strain spt3, stronger effect = lower value",0.831 (inactive)
same,normalized growth,"locus YDR502C, strain sam2, stronger effect = lower value",0.844 (active)
same,normalized growth,"locus YEL003W, strain gim4, stronger effect = lower value",0.947 (inactive)
same,normalized growth,"locus YEL037C, strain rad23, stronger effect = lower value",0.937 (inactive)
same,normalized growth,"locus YEL061C, strain CIN8 (second series), stronger effect = lower value",0.937 (inactive)
same,normalized growth,"locus YER015W, strain faa2, stronger effect = lower value",0.924 (active)
same,normalized growth,"locus YER016W, strain bim1, stronger effect = lower value",0.946 (inactive)
same,normalized growth,"locus YER110C, stronger effect = lower value",0.882 (active)
same,normalized growth,"locus YER111C, strain swi4, stronger effect = lower value",0.937 (inactive)
same,normalized growth,"locus YER155C, strain BEM2 (second series), stronger effect = lower value",0.857 (active)
same,normalized growth,"locus YER155C, strain BEM2, stronger effect = lower value",0.927 (inactive)
same,normalized growth,"locus YER167W, strain BCK2, stronger effect = lower value",0.941 (inactive)
same,normalized growth,"locus YFR010W, strain ubp6, stronger effect = lower value",0.92 (inactive)
same,normalized growth,"locus YGL078C, strain dbp3, stronger effect = lower value",0.912 (active)
same,normalized growth,"locus YGL086W, strain mad1, stronger effect = lower value",0.883 (active)
same,normalized growth,"locus YGL167C, strain pmr1, stronger effect = lower value",0.922 (inactive)
same,normalized growth,"locus YGL173C, strain kem1, stronger effect = lower value",0.928 (inactive)
same,normalized growth,"locus YGL227W, strain vid30, stronger effect = lower value",0.937 (inactive)
same,normalized growth,"locus YGL240W, strain doc1, stronger effect = lower value",0.887 (active)
same,normalized growth,"locus YGL248W, strain PDE1, stronger effect = lower value",0.877 (active)
same,normalized growth,"locus YGL253W, strain hxk2, stronger effect = lower value",0.918 (inactive)
same,normalized growth,"locus YGR135W, strain pre9, stronger effect = lower value",0.823 (active)
same,normalized growth,"locus YGR252W, strain gcn5, stronger effect = lower value",0.937 (inactive)
same,normalized growth,"locus YHR013C, strain ard1, stronger effect = lower value",0.941 (inactive)
same,normalized growth,"locus YHR027C, strain rpn1, stronger effect = lower value",0.917 (active)
same,normalized growth,"locus YHR030C, strain SLT2, stronger effect = lower value",0.93 (inactive)
same,normalized growth,"locus YHR079C, strain IRE1 (second series), stronger effect = lower value",0.919 (active)
same,normalized growth,"locus YHR079C, strain IRE1, stronger effect = lower value",0.918 (inactive)
same,normalized growth,"locus YHR094C, strain hxt1, stronger effect = lower value",0.919 (active)
same,normalized growth,"locus YHR129C, strain ARP1, stronger effect = lower value",0.924 (inactive)
same,normalized growth,"locus YHR142W, strain chs7, stronger effect = lower value",0.866 (active)
same,normalized growth,"locus YHR200W, strain rpn10, stronger effect = lower value",0.864 (active)
same,normalized growth,"locus YIL066C, strain RNR3, stronger effect = lower value",0.951 (inactive)
same,normalized growth,"locus YIL073C, strain SPO22, stronger effect = lower value",0.888 (inactive)
same,normalized growth,"locus YIL125W, strain kgd1, stronger effect = lower value",0.945 (inactive)
same,normalized growth,"locus YIR030C, strain dcg1, stronger effect = lower value",0.913 (active)
same,normalized growth,"locus YJL092W, strain hpr5, stronger effect = lower value",0.923 (inactive)
same,normalized growth,"locus YJL095W, strain BCK1 (second series), stronger effect = lower value",0.917 (active)
same,normalized growth,"locus YJL095W, strain BCK1, stronger effect = lower value",0.787 (active) and 0.917 (inactive)
same,normalized growth,"locus YJL115W, strain asf1, stronger effect = lower value",0.939 (inactive)
same,normalized growth,"locus YJL129C, strain trk1, stronger effect = lower value",0.929 (inactive)
same,normalized growth,"locus YJL134W, strain LCB3, stronger effect = lower value",0.931 (inactive)
same,normalized growth,"locus YJL154C, strain vps35, stronger effect = lower value",0.922 (inactive)
same,normalized growth,"locus YJL164C, strain tpk1, stronger effect = lower value",0.903 (active)
same,normalized growth,"locus YJL166W, strain qcr8, stronger effect = lower value",0.908 (inactive)
same,normalized growth,"locus YJL168C, strain set2, stronger effect = lower value",0.931 (active)
same,normalized growth,"locus YJL187C, strain SWE1 (second series), stronger effect = lower value",0.878 (inactive)
same,normalized growth,"locus YJL187C, strain SWE1, stronger effect = lower value",0.931 (inactive)
same,normalized growth,"locus YJR043C, strain POL32, stronger effect = lower value",0.965 (inactive)

# — PubChem BioAssay AID1159580 (chemical genetic matrix, 2015)
